Active and inactive are the calls of the source. Unless noted, no rule for the calls is given here.
How the values were obtained:
[1] = tested on: Wnt5a (protein binding on small-molecule microarray); test: Wnt5a binders on small-molecule microarray, primary screen, biophysical, 635/667 nm fluorescence (AID 1142); settings: 635 nm fluorescence, higher = more signal;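 also: fluorescence read at 667 nm with signal to noise per printed feature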
[2] = cell viability in Huh7 cells, primary screen, cytotoxicity control for HCV replication inhibitor project, CellTiter-Glo luminescence, basal, 48 h (AID 1143); settings: Huh7 HCV replicon, higher = more signal, called active from +8 up or from −8 down;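 also: Huh7 hepatoma cells carrying a hepatitis C replication reporter with no stimulus; test concentration not given here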
[3] = P. aeruginosa biofilm formation inhibitors, primary screen, PAO1 strain, BacTiter-Glo luminescence, LB-PBS (AID 1144); settings: 12 h, higher = more signal
[4] = CREB reporter modulators without forskolin, primary screen, cell-based, PC12, CRE-LacZ reporter, unstimulated (AID 1145); settings: no forskolin, luminescence, 4.5 h, higher = more signal, called active from +8 up or from −8 down
[5] = CREB reporter modulators under forskolin, primary screen, cell-based, PC12, CRE-LacZ reporter, forskolin-stimulated (AID 1146); settings: luminescence, 4.5 h, higher = more signal, called active from +8 up or from −8 down;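 also: PC12 cells with 6xCRE LacZ reporter stimulated by forskolin 10 µM; beta-galactosidase reporter signal reflecting CREB driven transcription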
[6] = target: Streptavidin (Streptomyces avidinii) (UniProt P22629); test: streptavidin binders on small-molecule microarray, primary screen, artefact control for SMM compound annotation, biophysical, 635/667 nm fluorescence (AID 1147); settings: streptavidin binding, higher = more signal;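 also: signal reflects streptavidin binding to arrayed compounds as a control protein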
[7] = small-molecule binders of probe aInhba, primary screen, biochemical, small-molecule microarray, 635/667 nm fluorescence (AID 1148); settings: higher = more signal;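 also: score merges 667nm spot fluorescence with signal-to-noise for antibody binding to printed compounds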
[8] = target: Torsin-1A (Homo sapiens) (UniProt O14656); test: torsin A binders from cell lysate, primary screen, small-molecule microarray, wild-type, 635/667 nm (AID 1149); settings: COS7 hTOR1A-WT lysate, 635 nm fluorescence, higher = more signal
[9] = target: Torsin-1A (Homo sapiens) (UniProt O14656); test: small-molecule binders of mutant TOR1A in lysate, primary screen, cell lysate, small-molecule microarray, COS7 lysate, 635/667 nm fluorescence (AID 1150); settings: COS7 hTOR1A mutant lysate, 635 nm fluorescence, higher = more signal;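 also: score pools 667 nm emission and signal to noise measuring lysate protein binding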
[10] = tested on: Sonic hedgehog protein (Shh); test: small-molecule binders of Shh protein, primary screen, biochemical, small-molecule microarray, 635/667 nm fluorescence (AID 1151); settings: small-molecule microarray binding, 635 nm fluorescence; higher = more signal;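 also: Shh protein binding to compounds spotted on small-molecule microarray slides; score combines spot fluorescence intensity with signal-to-noise across triplicate slides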
[11] = E. coli DRC41 culture turbidity changes, primary screen, E. coli filamentation inducer project, strain DRC41, OD650, 48 h (AID 1152);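 also: E. coli MC1000 strain DRC41 lacking acrAB efflux pump and sulA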; settings: E. coli DRC41 (acrAB sulA), higher = more signal, called active from +8 up or from −8 down
[12] = small-molecule binders of probe aLefty1, primary screen, biochemical, small-molecule microarray, 635/667 nm fluorescence (AID 1153); settings: higher = more signal;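 also: score merges spot fluorescence with signal-to-noise ratio from the scanned slide images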
[13] = PSAC antagonists in infected red cells, primary screen, cell-based, P. falciparum Indochina, OD700, 1 h (AID 1154); settings: P. falciparum Indochina infected RBC osmotic lysis, higher = more signal, called active from +8 up or from −8 down
[14] = PSAC antagonists in infected red cells, primary screen, cell-based, P. falciparum Indochina, OD700, 2 h (AID 1155);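 also: lysis reports solute entry through the parasite surface anion channel PSAC; channel blockers reduce lysis of infected cells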; settings: P. falciparum Indochina infected erythrocytes, osmotic lysis OD700; higher = more signal, called active from +8 up or from −8 down
[15] = osmotic lysis modulators in infected erythrocytes, primary screen, PSAC antagonist project, cell-based, P. falciparum Indochina, OD700, 3 h (AID 1156); settings: higher = more signal, called active from +8 up or from −8 down
[16] = PSAC antagonists in infected red cells, primary screen, cell-based, P. falciparum Indochina, OD700, 18 h (AID 1157); settings: P. falciparum Indochina infected erythrocytes, osmotic lysis OD700, 18 h; higher = more signal, called active from +8 up or from −8 down
[17] = modulators of S6 phosphorylation in cells, primary screen, cell-based, A549, cytoblot, luminescence, serum-stimulated (AID 1158); settings: A549 phospho-S6 cytoblot, 5 h, higher = more signal;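 also: serum-stimulated A549 lung adenocarcinoma cells; signal is phosphorylated S6 detected by cytoblot immunostaining with HRP secondary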
[18] = target: NADPH oxidase 2 (Homo sapiens) (UniProt P04839); test: NOX2-dependent H2O2 signal modulators, primary screen, NOX inhibitor project, cell-based, HEK293-NOX2, PMA-stimulated, Amplex Red fluorescence (AID 1159); settings: 45 min, higher = more signal, called active from +8 up or from −8 down; also: test concentration not given here
[19] = target: NADPH oxidase 4 (Homo sapiens) (UniProt Q9NPH5); test: NOX4-dependent H2O2 signal modulators, primary screen, NOX inhibitor project, cell-based, HEK293-NOX4, tetracycline-induced, Amplex Red fluorescence (AID 1160); settings: 45 min, higher = more signal, called active from +8 up or from −8 down
[20] = target: NADPH oxidase 5 (Homo sapiens) (UniProt Q96PH1); test: NOX5-dependent H2O2 signal modulators, primary screen, NOX inhibitor project, cell-based, HEK293-NOX5, Amplex Red fluorescence (AID 1161); settings: HEK293-NOX5, ionomycin, 45 min, higher = more signal
Sequence of NADPH oxidase 5 (Homo sapiens) (Q96PH1 whole entry, looked up): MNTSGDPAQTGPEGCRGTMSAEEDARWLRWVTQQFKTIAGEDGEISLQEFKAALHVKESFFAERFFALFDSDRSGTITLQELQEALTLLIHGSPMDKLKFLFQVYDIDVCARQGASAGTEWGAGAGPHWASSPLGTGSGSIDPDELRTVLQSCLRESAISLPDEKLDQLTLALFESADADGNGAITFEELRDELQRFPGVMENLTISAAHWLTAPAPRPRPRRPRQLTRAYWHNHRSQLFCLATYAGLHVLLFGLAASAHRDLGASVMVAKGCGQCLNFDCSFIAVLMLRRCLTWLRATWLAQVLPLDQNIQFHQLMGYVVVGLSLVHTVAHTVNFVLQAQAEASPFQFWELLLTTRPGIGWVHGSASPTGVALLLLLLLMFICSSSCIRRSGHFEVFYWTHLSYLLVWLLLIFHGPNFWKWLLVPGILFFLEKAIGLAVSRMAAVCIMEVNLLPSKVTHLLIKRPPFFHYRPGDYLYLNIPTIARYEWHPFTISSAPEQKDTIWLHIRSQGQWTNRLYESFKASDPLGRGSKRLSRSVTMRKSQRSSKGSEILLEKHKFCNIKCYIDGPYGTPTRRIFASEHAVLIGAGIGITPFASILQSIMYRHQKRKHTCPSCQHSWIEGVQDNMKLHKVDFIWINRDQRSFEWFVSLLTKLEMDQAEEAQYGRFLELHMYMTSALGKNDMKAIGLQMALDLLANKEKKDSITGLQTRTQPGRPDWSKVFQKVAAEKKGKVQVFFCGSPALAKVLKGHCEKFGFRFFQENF

Sequence of Streptavidin (Streptomyces avidinii) (P22629 whole entry, looked up): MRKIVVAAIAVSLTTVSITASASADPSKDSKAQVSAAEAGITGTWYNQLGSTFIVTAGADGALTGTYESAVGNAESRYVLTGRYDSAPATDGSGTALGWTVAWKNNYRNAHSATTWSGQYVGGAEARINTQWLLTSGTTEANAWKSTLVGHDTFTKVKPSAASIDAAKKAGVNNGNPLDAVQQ
Sequence of NADPH oxidase 4 (Homo sapiens) (Q9NPH5 whole entry, looked up): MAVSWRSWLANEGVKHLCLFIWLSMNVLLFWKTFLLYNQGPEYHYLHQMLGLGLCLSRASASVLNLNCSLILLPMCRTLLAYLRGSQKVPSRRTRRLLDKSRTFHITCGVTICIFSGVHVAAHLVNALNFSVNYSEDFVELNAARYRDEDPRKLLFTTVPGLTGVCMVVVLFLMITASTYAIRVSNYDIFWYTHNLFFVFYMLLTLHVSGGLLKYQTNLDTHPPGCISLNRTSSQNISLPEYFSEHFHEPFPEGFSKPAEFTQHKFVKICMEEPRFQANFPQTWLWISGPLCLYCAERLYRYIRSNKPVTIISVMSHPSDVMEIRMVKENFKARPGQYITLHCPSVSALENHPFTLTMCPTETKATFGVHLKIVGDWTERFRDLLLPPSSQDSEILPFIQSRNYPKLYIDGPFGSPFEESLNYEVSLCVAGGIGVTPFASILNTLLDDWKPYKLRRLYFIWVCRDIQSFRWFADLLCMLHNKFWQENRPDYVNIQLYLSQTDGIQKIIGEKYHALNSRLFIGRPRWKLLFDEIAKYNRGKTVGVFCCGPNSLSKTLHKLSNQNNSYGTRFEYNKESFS
Sequence of NADPH oxidase 2 (Homo sapiens) (P04839 whole entry, looked up): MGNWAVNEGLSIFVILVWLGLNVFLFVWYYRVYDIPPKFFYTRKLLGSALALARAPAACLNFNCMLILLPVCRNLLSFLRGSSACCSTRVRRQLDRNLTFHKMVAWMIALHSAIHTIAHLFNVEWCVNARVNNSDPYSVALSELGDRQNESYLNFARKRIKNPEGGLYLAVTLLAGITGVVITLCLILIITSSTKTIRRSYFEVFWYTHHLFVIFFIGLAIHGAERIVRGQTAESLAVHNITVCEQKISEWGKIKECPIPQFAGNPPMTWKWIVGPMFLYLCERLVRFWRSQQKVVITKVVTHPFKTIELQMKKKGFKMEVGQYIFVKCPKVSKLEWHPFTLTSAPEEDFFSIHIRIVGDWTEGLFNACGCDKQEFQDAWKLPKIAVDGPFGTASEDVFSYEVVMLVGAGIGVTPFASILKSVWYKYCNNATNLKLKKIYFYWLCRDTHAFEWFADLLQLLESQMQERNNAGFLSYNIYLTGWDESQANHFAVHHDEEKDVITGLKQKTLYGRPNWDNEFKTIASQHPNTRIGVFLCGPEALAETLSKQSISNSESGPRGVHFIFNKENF
Sequence of Torsin-1A (Homo sapiens) (O14656 whole entry, looked up): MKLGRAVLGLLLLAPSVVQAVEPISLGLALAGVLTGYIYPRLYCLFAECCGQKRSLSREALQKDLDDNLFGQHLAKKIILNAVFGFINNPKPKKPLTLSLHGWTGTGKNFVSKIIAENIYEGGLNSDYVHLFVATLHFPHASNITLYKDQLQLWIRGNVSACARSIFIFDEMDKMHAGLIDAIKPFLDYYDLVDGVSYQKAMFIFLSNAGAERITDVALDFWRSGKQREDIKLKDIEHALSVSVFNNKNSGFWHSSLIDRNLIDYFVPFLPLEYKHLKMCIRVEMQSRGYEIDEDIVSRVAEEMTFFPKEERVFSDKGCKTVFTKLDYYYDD

| Structure (SMILES) | composite z-score [1] | z-score [2] | z-score [3] | z-score [4] | z-score [5] | composite z-score [6] | composite z-score [7] | composite z-score [8] | composite z-score [9] | composite z-score [10] | z-score [11] | composite z-score [12] | z-score [13] | z-score [14] | z-score [15] | z-score [16] | z-score [17] | z-score [18] | z-score [19] | z-score [20] |
| --- | --- | --- | --- | --- | --- | --- | --- | --- | --- | --- | --- | --- | --- | --- | --- | --- | --- | --- | --- | --- |
| CCN1C(=O)[C@H]2[C@H]3[C@H](O)[C@H](O)CC(=NNC(=O)OCc4ccccc4)[C@H]3CC[C@H]2C1=O | 0.038 | -0.0436 (inactive) | 0.877 (inactive) | -0.119 (inactive) | -0.497 (inactive) | 0.214 | -0.0719 | -0.211 | 0.223 | -0.486 | -1.89 (inactive) | 0.0931 | 1.26 (inactive) | 0.322 (inactive) | 0.364 (inactive) | 0.0338 (inactive) | -0.18 | 0.92 (inactive) | 0.424 (inactive) | 0.0659 |
| CO[C@@H](C(C)C)[C@@H](C)C1OC(=O)CC1O (stereo not given in full) | -0.124 | 0.265 (inactive) | 0.446 (inactive) | -0.0673 (inactive) | -0.0208 (inactive) | -0.468 | -0.158 | -0.118 | -0.0794 | -0.595 | 0.486 (inactive) | -0.278 | -0.315 (inactive) | 0.0974 (inactive) | -0.566 (inactive) | -0.121 (inactive) | -0.289 | 1.29 (inactive) | 0.129 (inactive) | 0.368 |
| COc1ccc(O[C@H]2C=C[C@@H](c3ccccc3)O[C@@H]2COC(=O)NCc2cccc3ccccc23)cc1 | -0.092 | -1.55 (inactive) | 0.928 (inactive) | 0.745 (inactive) | 1.56 (inactive) | 0.493 | -0.218 | 0.0485 | 0.225 | 0.401 | -0.286 (inactive) | -0.0046 | 2.71 (inactive) | 0.896 (inactive) | -0.119 (inactive) | 0.515 (inactive) | -0.553 | 0.5 (inactive) | -0.0581 (inactive) | -0.406 |
| O=C1C[C@@H](O)[C@@H](O)[C@@H]2[C@@H]3C(=O)N(c4ccc(F)cc4F)C(=O)[C@@H]3CC[C@H]12 | 0.0583 | -1.24 (inactive) | 0.0279 (inactive) | 0.064 (inactive) | -0.13 (inactive) | 0.234 | -0.101 | 0.403 | 0.302 | 1.09 | -0.706 (inactive) | -0.147 | -0.0503 (inactive) | 0.0554 (inactive) | -0.737 (inactive) | 0.06 (inactive) | 0.0123 | 1.09 (inactive) | 0.366 (inactive) | -0.158 |
| O=C1C[C@@H](O)[C@@H](O)[C@@H]2[C@@H]3C(=O)N(Cc4ccccc4)C(=O)[C@@H]3CC[C@H]12 | 0.0217 | -0.3 (inactive) | -0.473 (inactive) | -0.293 (inactive) | -0.497 (inactive) | 0.636 | -0.0719 | 0.176 | 0.37 | 0.718 | -0.675 (inactive) | -0.147 | 1.56 (inactive) | 0.586 (inactive) | 0.215 (inactive) | 0.526 (inactive) | -0.254 | 2.31 (inactive) | -0.79 (inactive) | 0.127 |
| CON(C)C(=O)c1nnc2c(n1)[nH]c1ccccc12 | 0.0269 | 0.569 (inactive) | 0.555 (inactive) | 0.198 (inactive) | 0.275 (inactive) | 0.153 | -0.101 | 0.275 | 0.333 | 0.928 | -0.398 (inactive) | -0.161 | 1.61 (inactive) | 0.235 (inactive) | -0.322 (inactive) | 0.0008 (inactive) | -0.133 | 1.04 (inactive) | 0.103 (inactive) | 0.836 |
| CO[C@@H]1COC(=O)[C@H](COCc2ccccc2)NC(=O)CC=C[C@@H](C)[C@H](OC)COC(=O)[C@@H](C)NC(=O)CC=C[C@H]1C | -0.128 | -0.0313 (inactive) | 0.104 (inactive) | 0.337 (inactive) | -0.803 (inactive) | -0.801 | -0.179 | 1.53 | 0.544 | 1.92 | 0.52 (inactive) | -0.193 | -0.302 (inactive) | -0.0696 (inactive) | 0.386 (inactive) | 0.131 (inactive) | 0.166 | -0.74 (inactive) | 0.773 (inactive) | 0.436 |
| CC(CCC(=O)OC[C@H]1O[C@H](C#Cc2ccccc2)C=C[C@@H]1Oc1ccc(C)cc1)=NOC(C)CN1CCCc2nc(C)c(C)cc21 (stereo not given in full) | 0.0127 | -0.386 (inactive) | 0.0692 (inactive) | 0.336 (inactive) | 0.51 (inactive) | 0.727 | -0.0259 | 0.313 | -0.0361 | 0.298 | -0.651 (inactive) | 0.106 | 5.4 (inactive) | 0.859 (inactive) | 0.785 (inactive) | 0.735 (inactive) | -0.624 | -0.866 (inactive) | -0.435 (inactive) | -0.297 |

From PubChem BioAssay
